PubChem BioAssay (NCI)
The panel holds about 79,000 compounds, 15% with a hit somewhere; the sample as a whole holds those more often. Values without a mark were called inactive. The source made the active and inactive calls. Cut-off read from the data, not from the text of the source: active = growth inhibition above about 70%; inactive = the rest.

Tests used:
[1] = NCI Yeast Anticancer Drug Screen. Data for the rad50 strain (AID 155);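 note: 0% = growth of vehicle-only cultures of the same strain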; settings: S. cerevisiae rad50 strain growth inhibition; at 50.0 µM; hits give high values
Outline: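 Yeast carrying a defined DNA repair defect were exposed to test compounds, and growth was compared with vehicle-treated controls to give percent inhibition.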

[2] = NCI Yeast Anticancer Drug Screen. Data for the mec2-1 strain (AID 157); settings: S. cerevisiae mec2-1 strain, at 50.0 µM, hits give high values
Outline: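 Each compound was tested on mec2-1 yeast, a strain altered in DNA damage repair or cell cycle control. Growth inhibition is reported relative to vehicle.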

[3] = NCI Yeast Anticancer Drug Screen. Data for the sgs1 mgt1 strain (AID 161);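 note: 0% = growth of cultures given vehicle only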; settings: S. cerevisiae sgs1 mgt1 strain, at 50.0 µM, hits give high values
Outline: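 Read-out: growth inhibition vs vehicle controls. Cells: mutant yeast strain deficient in DNA damage repair.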

[4] = NCI Yeast Anticancer Drug Screen. Data for the cln2 rad14 strain (AID 165);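 note: 0% = growth equal to vehicle treated cultures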; settings: S. cerevisiae cln2 rad14 strain, at 50.0 µM, hits give high values
Outline: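 Test compounds were added to cln2 rad14 yeast cultures; inhibition of growth was then determined by comparison with vehicle treatment.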

[5] = NCI Yeast Anticancer Drug Screen. Data for the bub3 strain (AID 167); settings: S. cerevisiae bub3 mutant strain, at 50.0 µM, hits give high values
Outline: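 Compounds were applied to a genetically altered yeast strain carrying a cell-cycle control defect. Growth inhibition was scored against vehicle-treated controls.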

[6] = NCI Yeast Anticancer Drug Screen. Data for the mlh1 rad18 strain (AID 175); settings: S. cerevisiae mlh1 rad18 strain growth inhibition; at 50.0 µM; hits give high values
Outline: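 Inhibition values reflect reduced growth of mutant yeast versus vehicle-treated controls following compound exposure; the mutations affect DNA damage repair.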

Row | Compound | growth inhibition [1] | growth inhibition [2] | growth inhibition [3] | growth inhibition [4] | growth inhibition [5] | growth inhibition [6]
1 | CC[N+](CC)(CC)CC.[C-]#[O+].[C-]#[O+].[C-]#[O+].[Cr+4].[c-]1[c-][c-][cH-][c-]1 | 11.3% | 12.4% | 8.75% | -10.8% | 6.65% | -5.8%
2 | COc1cc2c(cc1O)-c1c(OC)c(O)cc3c1C(C2)N(C)CC3 (stereo unspecified) | -20.6% | -22.4% | -22.6% | -16.4% | -24.4% | -46.9%
3 | NC(=O)Oc1cc(OC(N)=O)cc(N(CCCl)CCCl)c1 | 32.8% | 34% | 36.6% | 12% | 40% | 40%
4 | NCCCC(N)P(=O)(O)O (stereo unspecified) | 12.3% | -1.6% | 2.6% | -106% | 1% | 5.55%
5 | CCN(c1ccccc1)P(I)(c1ccccc1)(c1ccccc1)c1ccccc1 | 98.7% (active) | 99.5% (active) | 99.3% (active) | 98.6% (active) | 98.2% (active) | 99% (active)
6 | ClCc1ccccc1 | 40% | 8.8% | 4.9% | -19.7% | 30.6% | 22.5%
7 | N#Cc1cccnc1 | 4.75% | -4.15% | 4.1% | 5.6% | 9.05% | 2.75%
8 | O=Cc1ccccc1O.O=Cc1ccccc1O.O=Cc1ccccc1O.[La] | -1.05% | -6.95% | 4.7% | -10.1% | 4.8% | 16.9%
9 | Clc1cc[c]([Sb]2([c]3ccc(Cl)cc3)([c]3ccc(Cl)cc3)[O]C(C(Cl)(Cl)Cl)[O]2)cc1 (stereo unspecified) | 98.3% (active) | 98.5% (active) | 98.2% (active) | 98.2% (active) | 97% (active) | 97.8% (active)
10 | COc1ccc2c(c1O)C1=CC(=O)CC[C@]13CCN(C)[C@H]3C2 | -14.1% | -38.3% | -14.2% | 6.15% | -15.2% | -10.2%
11 | O=[N+]([O-])c1cccc(N=Nc2ccc(N(CCCl)CCCl)cc2)c1 | -23.4% | 0.6% | -2.55% | -27.2% | 4.65% | 11.6%
12 | CC(=O)NC(CS)C(=O)[O-].CC(=O)NC(CS)C(=O)[O-].N.N.[Pt+4] (stereo unspecified) | 7.85% | -9.85% | 15.2% | -38.1% | 14.4% | 27.2%
13 | CCCCCCNP(=O)(OCC)OCC | -6% | -36.9% | 5.3% | 6.8% | -41.8% | 12.3%
14 | CN(C)P1(=O)NCC(C(C)(C)C)CO1 (stereo unspecified) | 26.4% | -21.1% | -5.3% | 21.6% | -0.1% | -16.8%
15 | COc1ccc(NC2=C(C)C(=O)C3=C(C2=O)[C@H](COC(N)=O)[C@]2(OC)[C@@H]4N[C@@H]4CN32)cc1 | 81.7% (active) | 79.7% (active) | 74.8% (active) | 71.6% (active) | 69.4% | 73.7% (active)
16 | Cc1ccc(OP(=O)(Oc2ccc(C)cc2)Oc2ccc(C)cc2)cc1.Cc1ccc(OP(=O)(Oc2ccc(C)cc2)Oc2ccc(C)cc2)cc1.Cc1ccc(OP(=O)(Oc2ccc(C)cc2)Oc2ccc(C)cc2)cc1.Cc1ccc(OP(=O)(Oc2ccc(C)cc2)Oc2ccc(C)cc2)cc1.[Cr+3].[O-][Cl+3]([O-])([O-])O | 0.95% | -2.2% | 0.15% | -3.05% | -4.35% | -3.55%
17 | Clc1ccc(-c2csc3cccc[n+]23)cc1 | 7.5% | 4.35% | 19.4% | 24.1% | 22.8% | 19.3%
18 | CN(C)P(=S)(CCPc1ccccc1)N(C)C (stereo unspecified) | -13.5% | -23.6% | -12.8% | 2.95% | -5.75% | -5.8%
19 | CCCCCCCCCCC(O)[C@H]1CCC(C2CC[C@H]([C@H](O)CCCCCCCCCCC(O)CC3=CC(C)OC3=O)O2)O1 (stereo partly specified) | 2.15% | -5.15% | -13.3% | -10.7% | 0.85% | 5.2%
20 | CCCCC(=O)[O-].N.N.N.N.N.[Co+3].[O-][Cl+3]([O-])([O-])[O-] | -19.9% | 19.4% | -18.4% | 21.4% | -0.3% | -16%
21 | CN(C)CCCN1CCCCC1 | 8.7% | -0.65% | -4.45% | 3.8% | 7.05% | -8%

Row | Compound | growth inhibition [1] | growth inhibition [2] | growth inhibition [3] | growth inhibition [4] | growth inhibition [5] | growth inhibition [6]
22 | CC(N)C(=O)c1ccccc1 (stereo unspecified) | -2.75% | 5.2% | 6.9% | -38.2% | 15.3% | 1.25%
23 | BrCC[N+]12CCCN1CCC2 | -7.95% | -31.4% | 3.25% | 0.2% | -7.05% | -31.3%
24 | C[C@H](O)CCC(=O)c1ccoc1 | -5.65% | -2.6% | -22.1% | 6.2% | -22.1% | -14.1%
25 | CCc1ccc([N+](=O)[O-])cc1 | -9.25% | -12% | -19.7% | -29.4% | 1.35% | 10.5%
26 | CN(C)NP(=O)(c1ccccc1)c1ccccc1 | 0.05% | -3.05% | -4.45% | -10.5% | 7.75% | -2.9%
27 | Cc1ccc([NH-])cc1.Cc1ccc([NH-])cc1.[Cl][Pt+2][Cl] | -31.7% | -6.8% | 3.95% | -61.7% | 3.55% | -11.3%
28 | COc1cc(OC)c(SC)cc1CC(C)N (stereo unspecified) | -19.2% | -0.95% | -3.2% | -16.1% | 21.3% | -3.05%
29 | Cc1ccc(C(=O)O[C@H](C(=O)O)[C@H](OC(=O)c2ccc(C)cc2)C(=O)O)cc1 | 18.1% | -4.05% | -19.6% | 10.4% | 2.6% | -11.1%
30 | CN(C)C(=O)c1nnsc1NN=O | 32% | 33.7% | -35.1% | 8.35% | -14.4% | 9.35%
31 | Cn1cnnc1[N+](=O)[O-] | 1.75% | 5.85% | -11.4% | -1.1% | 3.25% | 15.7%
32 | CC1=C(C)CN(CCc2c[nH]c3ccccc23)C(C#N)C1 (stereo unspecified) | 0.6% | 2.3% | 3.95% | 60.5% | 11.9% | 12.5%
33 | Cn1nnnc1NC#N | -9.15% | 4.85% | 1% | 6.7% | 23.4% | -4.25%
34 | Cc1ccc(N)cc1 | 2.1% | -2.55% | -7.2% | -1.1% | 9.4% | 1.3%
35 | CCOP(=O)(/C=C/c1cc(OC)ccc1OC)OCC | -0.05% | -12.8% | -32.4% | -24.5% | -29.8% | -26.1%
36 | O=C(NCC(O)CO)c1cc(N(CCCl)CCCl)c([N+](=O)[O-])cc1[N+](=O)[O-] (stereo unspecified) | 3.8% | -35.9% | -10.5% | -63.6% | -10.4% | 6.35%
37 | O=S(=O)(O)O.[In] | 22.2% | 41.6% | 39.1% | 10.1% | 26.5% | 15.1%
38 | O=CC1(c2ccccc2)CCNCC1 | -0.95% | 3.85% | 15.5% | 6.35% | 0.85% | 8.85%
39 | Nc1nc(N)c(N=Nc2ccc([As](=O)(O)O)c(O)c2)c(N)n1 | -4% | -6.9% | -36% | -18.4% | -43% | -18.1%
40 | FC(F)(F)[S-].FC(F)(F)[S-].[C-]#[O+].[C-]#[O+].[C-]#[O+].[C-]#[O+].[C-]#[O+].[C-]#[O+].[C-]#[O+].[C-]#[O+].[Mn].[Mn] | 99.3% (active) | 99.6% (active) | 99.7% (active) | 99% (active) | 99% (active) | 99.3% (active)
41 | C=CCSc1nc2ccccc2c(=O)n1-c1cc(OC)c(Cl)cc1OC | 9% | -20.9% | 15.1% | 8.45% | 42.5% | -9.25%
